Not all results are given here.
aSyn 5UTR act: Activators via SNCA 5'UTR binding, MLPCN | activity score, % (tested at 7.5 µM), hits read low | 7.1% of 300,000 active | alpha-synuclein 5'UTR reporter, activators screen; in the data active = activity score below about -60%
Large screens that a line does not name were inactive.

COc1ccc(CCC(=O)Nc2ccc(-c3noc(-c4ccc(OC)c(OC)c4)n3)cc2)cc1	aSyn 5UTR act -158
CN(C(=O)OC(C)(C)C)c1ccc(-c2nc3ccccc3s2)cc1	none
O=[N+]([O-])c1ccc(N2CCc3ccccc3C2)cc1	aSyn 5UTR act -117.4
c1ccc(N2CCN(c3nc4cc5c(cc4s3)OCCO5)CC2)cc1	aSyn 5UTR act -157
C=CCOC(=O)/C(=C/c1cccc2ccccc12)NC(=O)c1ccccc1	aSyn 5UTR act -258
Cc1cccc(NC(=S)NC(=O)c2ccco2)c1C	aSyn 5UTR act -94
CCCCNC(=O)c1cc2ccccc2s1	aSyn 5UTR act -108
O=C(N/N=C/c1ccsc1)c1c[nH]c2ccccc12	aSyn 5UTR act -126
O=C(CCl)Nc1ccccc1C(=O)Nc1ccc2c(c1)OCO2	aSyn 5UTR act -87
O=C(Nc1ccc2nn(-c3ccccc3)nc2c1)c1ccco1	aSyn 5UTR act -255
COc1ccc(Cc2nc3ccc(C(=O)NCCCSC)cc3o2)cc1OC	aSyn 5UTR act -99
Oc1ccc(NCc2ccc(OCc3ccccc3)cc2)cc1	aSyn 5UTR act -100
CSc1cccc(NC(=O)c2c(Cl)cnn2C)c1	aSyn 5UTR act -89
COc1ccc(NC(=O)c2cc3ccccc3o/c2=N\NS(=O)(=O)c2ccc(C)cc2)cc1	aSyn 5UTR act -133
O=C(NCc1ccc(F)cc1)c1cnn2ccccc12	aSyn 5UTR act -87
COc1ccc(Nc2nc(-c3sc(C)nc3C)cs2)c(OC)c1	aSyn 5UTR act -124
Cc1cc(NC(=O)CSc2nc(C3CC3)nc3sc4c(c23)CCC(C)C4)no1 (stereo not drawn)	aSyn 5UTR act -69.5
Oc1ccccc1NCC(O)Cn1ccc2ccccc21 (stereo not drawn)	aSyn 5UTR act -112.5
O=C(CSCc1ccco1)N1CCc2ccccc21	aSyn 5UTR act -83
Cc1ccc2[nH]c3c(=O)n(N)c(C)nc3c2c1	aSyn 5UTR act -69.6
CCCCOC(=O)Nc1ccc(C)c(Cl)c1	aSyn 5UTR act -164
Cc1cc2nc(-c3ccc(NC(=O)C(C)C)cc3)oc2cc1C	aSyn 5UTR act -195.5
Cc1ccc(-c2csc(C(C#N)=C3CCCC3)n2)cc1	aSyn 5UTR act -236.3
COc1cccc(NC(=O)NC2CCCCCCC2)c1	aSyn 5UTR act -132.3
Cc1cc(NC(=O)c2cccc(Cl)c2)n[nH]1	aSyn 5UTR act -70.8
O=C(CSc1nnnn1Cc1ccccc1)c1ccccc1	aSyn 5UTR act -67
CC(C)c1ccc(NC(=O)NN2CCOCC2)cc1	aSyn 5UTR act -98.4
OCCNc1c2ccccc2nc2c(F)c(F)c(F)c(F)c12	aSyn 5UTR act -84
O=C(N/N=C/c1ccccc1)c1[nH]ncc1Br	aSyn 5UTR act -118.2
O=C(Nc1ccc(Cl)cc1)N1CCc2ccccc2C1	aSyn 5UTR act -208.7
COCCNC(=O)c1ccc2c(c1)ncn2-c1cccc(C)c1	aSyn 5UTR act -75
Cc1cc2nc(-c3ccc(SCC(=O)N4CCN(C(=O)c5ccco5)CC4)nc3)[nH]c2cc1C	aSyn 5UTR act -87.6
O=C(Nc1cccc(F)c1)Nc1ccc2c(c1)CCC2	aSyn 5UTR act -160
Cc1c(CCC(=O)N[C@@H](C)C(=O)O)c(=O)oc2cc3oc4c(c3cc12)CCCC4	none
C/C(=N\NC(=O)c1ccc(F)cc1)c1ccc(NC(=O)Cc2ccccc2)cc1	aSyn 5UTR act -75
CCCCCCC(=O)Nc1ccc(Cl)cn1	aSyn 5UTR act -88.0
COc1cc(NC(=O)c2cc3nc(C4CC4)cc(C(F)(F)F)n3n2)c(OC)cc1Cl	aSyn 5UTR act -69.9
COc1ccccc1C(=O)Nc1nnc(SCC(=O)NCc2ccco2)s1	aSyn 5UTR act -67
Cc1cccc(/C=C\c2nc3ccccc3c(=O)[nH]2)c1	aSyn 5UTR act -73.8
NNC(=O)c1sc(-c2ccc(Cl)cc2)cc1N	aSyn 5UTR act -82
COc1cc2c(cc1NC(=O)CN1CCN(S(=O)(=O)c3ccccc3F)CC1)oc1ccccc12	aSyn 5UTR act -90.8
Cc1cccc(/C=C(\c2nc3ccccc3[nH]2)S(=O)(=O)c2ccccc2)c1	aSyn 5UTR act -118
CCOc1ccc2[nH]c(C(=O)N/N=C/c3ccccc3OC)cc2c1	aSyn 5UTR act -116
Cc1ccnc(Sc2ccc([N+](=O)[O-])cn2)n1	aSyn 5UTR act -72
Cc1ccc2c(CC(=O)N3CCc4ccccc43)coc2c1	aSyn 5UTR act -161
O=c1[nH]c(/C=C/c2ccc(Br)cc2)nc2ccccc12	aSyn 5UTR act -168.8
CSc1ncccc1C(=O)OCc1ccccc1F	aSyn 5UTR act -62
CCOC(=O)C1(Cc2ccccc2Cl)CCN(C(=O)c2cnccn2)CC1	aSyn 5UTR act -125.0
CC(C)n1cc(/C=N/Nc2ccc(C(=O)O)cc2)c2ccccc21	aSyn 5UTR act -79.3
Clc1ccc(-c2noc(/C=C/c3ccccc3)n2)cc1	aSyn 5UTR act -93.7
Cc1ccc(NC2=C(N3CCOCC3)C(=O)c3ccccc3C2=O)cc1	aSyn 5UTR act -83.6
CC1=NC(=O)C(N=Nc2ccccc2)N1c1ccccc1 (stereo not drawn)	aSyn 5UTR act -109
O=C(CNC(=O)c1cn2ccccc2n1)Nc1ccc(F)c(F)c1	aSyn 5UTR act -208.6
Cc1cccc(N=CC=C2OC(C)(C)C(C)(C)O2)c1	aSyn 5UTR act -81.3
Cc1ccc(NC(=O)c2ccc3nc(N4CCOCC4)sc3c2)c(Cl)c1	aSyn 5UTR act -67.5
CCc1ccc(C(=O)Cn2ncc(Cl)c(Cl)c2=O)cc1	aSyn 5UTR act -64
C#CCn1c(=NC(=O)c2cccs2)sc2cccc(OC)c21	aSyn 5UTR act -97
Cc1ccnc(NC(=O)c2ccc(Cl)c(S(=O)(=O)N3CCCC3)c2)c1	aSyn 5UTR act -131.6
CC(=O)c1c(C)[nH]c(C(=O)Nc2nccs2)c1C	aSyn 5UTR act -134.8
O=C(CCCOc1ccccc1)Nc1nc2ccccc2[nH]1	aSyn 5UTR act -115
COc1ccc(NC(=O)Nc2ccccc2SC)cc1	aSyn 5UTR act -113.2
Fc1ccc(-c2nc3ccccc3[nH]2)cc1	aSyn 5UTR act -96
O=C(NC(=S)NNC(=O)c1ccccc1O)c1ccco1	aSyn 5UTR act -99
CCc1c(C)sc(NC(=O)c2cc(C)on2)c1C#N	aSyn 5UTR act -103
COc1ccc(Oc2nnc(C)c3ccccc23)cc1	aSyn 5UTR act -175.2
CC(=O)Nc1ccc2c(c1)c1ccccc1n2C(C)=O	aSyn 5UTR act -64.8
O=c1c2ccccc2nnn1CSc1nnc(-c2ccco2)o1	aSyn 5UTR act -131
CN(C)c1ccc(/C=N/n2ncc3ccccc32)cc1	aSyn 5UTR act -290.0
C=CCn1c(SCC(=O)c2[nH]c(C)c(C(=O)OC)c2C)nc2scc(-c3ccc(OC)c(OC)c3)c2c1=O	none
CN(C)C(=S)Nc1nc2ccccc2s1	aSyn 5UTR act -137
CCN1CCN(c2cc(C)c3cc(NC(=O)c4ccc(C)c(C)c4)ccc3n2)CC1	none
O=C(CSc1nnc(-c2ccc(Br)cc2)o1)Nc1cccc(C(=O)O)c1	none
O=C(N/N=C/c1c[nH]c2ccccc12)c1cc(-c2ccccc2)n[nH]1	aSyn 5UTR act -72.5
Cc1cccc(N=C2NN=C(c3ccccc3F)CS2)c1C	aSyn 5UTR act -102
NS(=O)(=O)c1ccc(Sc2nc3ccccc3s2)c([N+](=O)[O-])c1	none
Cc1noc(/C=C/c2ccccn2)c1[N+](=O)[O-]	aSyn 5UTR act -211
Cc1ccnc2nc(NC(=O)c3ccco3)nn12	aSyn 5UTR act -81
O=C(Nc1ccccc1Cl)c1ccc2nc(N3CCOCC3)sc2c1	aSyn 5UTR act -98.8
Cn1cc(/C=C/c2cc[n+](C)cc2)c2cc(Cl)ccc21	none
N#CC(=C1CCCC1)c1nc(-c2cc3ccccc3oc2=O)cs1	aSyn 5UTR act -231.7
CC(=O)N/C(N)=N/c1nc2cc(C)ccc2o1	aSyn 5UTR act -63.2
Cc1cccc(Nc2nnc(SC/C(O)=C(\C#N)c3nc4ccccc4[nH]3)s2)c1C	aSyn 5UTR act -63
